Our source for the binding signal values is paper PMC7862700, “An all-to-all approach to the identification of sequence-specific readers for epigenetic DNA modifications on cytosine”.

What all share (assay): DAPPL (digital affinity profiling via proximity ligation, sequencing); 10 mM Tris-HCl pH 7.5, 50 mM NaCl, 1 mM DTT, 4% glycerol, room temperature, 30 min; GST-TFs on glutathione beads, 16-mer random dsDNA library, 0.1% formaldehyde crosslink after washing; high values mean tight binding
The target in one assay is T1, FEV (Homo sapiens, UniProt Q99581 1-238).
T1 sequence: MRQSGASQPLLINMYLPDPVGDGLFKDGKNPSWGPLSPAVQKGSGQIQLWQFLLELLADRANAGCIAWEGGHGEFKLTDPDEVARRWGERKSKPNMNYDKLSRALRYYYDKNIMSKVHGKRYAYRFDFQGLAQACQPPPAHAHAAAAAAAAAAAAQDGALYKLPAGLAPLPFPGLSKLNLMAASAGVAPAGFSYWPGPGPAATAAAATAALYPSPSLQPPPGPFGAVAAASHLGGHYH
As to conditions: protein: recombinant; tags: N-terminal GST; dsDNA, one strand shown. A digest of the protocol: (§1)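 Binding signal is each hexamer's read frequency for a factor divided by its frequency in the tag-only sample. The factors were GST-fused human transcription factors from yeast, captured on glutathione beads, DNA-barcoded and pooled with that sample. Pools were incubated with 200 nmole of a random double-stranded 16-mer DNA library in Tris/NaCl/DTT/glycerol buffer at room temperature for 30 min, then washed, crosslinked with 0.1% formaldehyde, proximity-ligated with BsaI/T4 ligase (1 h, 37 °C), PCR-amplified and sequenced on an Illumina NextSeq500.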

For a further assay, the target named is ETV5 (Homo sapiens, UniProt P41161 1-510). The note with it: protein: recombinant; tags: N-terminal GST; dsDNA, one strand shown. In short, it runs like this:
as §1

For another assay, the target named is HSF1 (Homo sapiens, UniProt Q00613 1-529). As to conditions: protein: recombinant; tags: N-terminal GST; chain copies: 3; dsDNA, one strand shown. A digest of the protocol: as §1
Another assay addresses T2, SPIC (Homo sapiens, UniProt Q8N5J4 1-248).
T2 sequence: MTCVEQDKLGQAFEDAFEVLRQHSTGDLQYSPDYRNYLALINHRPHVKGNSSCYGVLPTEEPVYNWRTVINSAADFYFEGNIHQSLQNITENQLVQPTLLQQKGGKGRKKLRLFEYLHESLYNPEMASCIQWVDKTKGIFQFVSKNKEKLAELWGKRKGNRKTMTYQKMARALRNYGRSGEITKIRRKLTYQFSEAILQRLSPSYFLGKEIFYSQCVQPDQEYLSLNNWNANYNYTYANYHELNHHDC
As to conditions: protein: recombinant; tags: N-terminal GST; dsDNA, one strand shown. A digest of the protocol: as §1

The next assay has as its target ELF4 (Homo sapiens, UniProt Q99607 1-663). The note with it: protein: recombinant; tags: N-terminal GST; dsDNA, one strand shown. In short, it runs like this:
as §1

The target of the next assay is T3, ELK4 (Homo sapiens, UniProt P28324-2 1-405).
T3 sequence: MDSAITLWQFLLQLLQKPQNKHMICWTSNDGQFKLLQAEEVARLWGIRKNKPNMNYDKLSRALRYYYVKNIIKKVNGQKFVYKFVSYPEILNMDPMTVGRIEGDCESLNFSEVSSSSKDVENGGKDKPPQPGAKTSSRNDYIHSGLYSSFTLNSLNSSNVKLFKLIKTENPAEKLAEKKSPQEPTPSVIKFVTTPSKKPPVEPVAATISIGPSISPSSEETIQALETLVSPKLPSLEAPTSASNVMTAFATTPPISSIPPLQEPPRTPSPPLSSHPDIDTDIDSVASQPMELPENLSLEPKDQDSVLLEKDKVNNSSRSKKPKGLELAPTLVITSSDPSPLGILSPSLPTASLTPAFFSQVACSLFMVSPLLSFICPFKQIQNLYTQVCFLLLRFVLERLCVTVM
The note with it: protein: recombinant; tags: N-terminal GST; dsDNA, one strand shown. In short, it runs like this: as §1

The target of another assay is T4, ETV2 (Homo sapiens, UniProt O00321 1-342).
T4 sequence: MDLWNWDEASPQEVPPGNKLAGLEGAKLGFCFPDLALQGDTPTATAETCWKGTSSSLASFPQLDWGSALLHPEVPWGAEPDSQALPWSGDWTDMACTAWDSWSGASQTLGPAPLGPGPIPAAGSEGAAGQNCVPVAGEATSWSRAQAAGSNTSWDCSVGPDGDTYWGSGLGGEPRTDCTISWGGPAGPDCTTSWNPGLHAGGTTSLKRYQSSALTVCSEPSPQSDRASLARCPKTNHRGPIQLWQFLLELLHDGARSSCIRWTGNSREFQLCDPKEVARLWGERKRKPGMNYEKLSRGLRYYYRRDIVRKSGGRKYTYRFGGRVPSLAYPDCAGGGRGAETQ
The note with it: protein: recombinant; tags: N-terminal GST; dsDNA, one strand shown. A digest of the protocol:
as §1

For the next assay, the target named is T5, ELF3 (Homo sapiens, UniProt P78545 1-371).
T5 sequence: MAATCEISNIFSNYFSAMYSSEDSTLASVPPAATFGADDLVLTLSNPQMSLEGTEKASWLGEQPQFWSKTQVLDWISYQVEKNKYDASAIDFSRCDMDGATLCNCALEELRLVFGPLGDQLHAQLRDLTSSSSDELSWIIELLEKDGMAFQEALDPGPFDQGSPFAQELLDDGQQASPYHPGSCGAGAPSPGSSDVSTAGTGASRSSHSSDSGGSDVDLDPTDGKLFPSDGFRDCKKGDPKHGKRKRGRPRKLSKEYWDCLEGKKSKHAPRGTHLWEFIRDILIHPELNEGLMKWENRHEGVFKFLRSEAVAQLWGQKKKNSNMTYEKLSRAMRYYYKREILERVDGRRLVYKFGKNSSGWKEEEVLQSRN
As to conditions: protein: recombinant; tags: N-terminal GST; dsDNA, one strand shown. In short, it runs like this:
as §1

The target of another assay is CRX (Homo sapiens, UniProt O43186 1-299). As to conditions: protein: recombinant; tags: N-terminal GST; dsDNA, one strand shown. In short, it runs like this:
as §1

For the next assay, the target named is ETV1 (Homo sapiens, UniProt P50549 1-477). The note with it: protein: recombinant; tags: N-terminal GST; dsDNA, one strand shown. A digest of the protocol:
as §1

A further assay has as its target T6, ERF (Homo sapiens, UniProt P50548 1-548).
T6 sequence: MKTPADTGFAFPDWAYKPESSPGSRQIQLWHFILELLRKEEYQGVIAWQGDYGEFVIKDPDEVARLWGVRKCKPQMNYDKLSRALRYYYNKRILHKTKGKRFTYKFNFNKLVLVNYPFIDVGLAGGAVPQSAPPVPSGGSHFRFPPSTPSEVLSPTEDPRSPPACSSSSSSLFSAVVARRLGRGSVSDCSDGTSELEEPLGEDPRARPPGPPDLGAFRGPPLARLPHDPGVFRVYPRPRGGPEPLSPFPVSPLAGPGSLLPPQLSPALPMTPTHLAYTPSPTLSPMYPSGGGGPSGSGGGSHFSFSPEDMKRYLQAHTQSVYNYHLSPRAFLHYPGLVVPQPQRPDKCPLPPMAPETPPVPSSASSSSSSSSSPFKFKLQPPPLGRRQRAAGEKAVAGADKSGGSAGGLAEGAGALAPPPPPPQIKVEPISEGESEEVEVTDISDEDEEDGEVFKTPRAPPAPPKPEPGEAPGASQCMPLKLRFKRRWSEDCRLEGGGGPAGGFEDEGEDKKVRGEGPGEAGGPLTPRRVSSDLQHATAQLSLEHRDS
The note with it: protein: recombinant; tags: N-terminal GST; dsDNA, one strand shown. A digest of the protocol: as §1

In another assay the target is T7, ETV3L (Homo sapiens, UniProt Q6ZN32 1-361).
T7 sequence: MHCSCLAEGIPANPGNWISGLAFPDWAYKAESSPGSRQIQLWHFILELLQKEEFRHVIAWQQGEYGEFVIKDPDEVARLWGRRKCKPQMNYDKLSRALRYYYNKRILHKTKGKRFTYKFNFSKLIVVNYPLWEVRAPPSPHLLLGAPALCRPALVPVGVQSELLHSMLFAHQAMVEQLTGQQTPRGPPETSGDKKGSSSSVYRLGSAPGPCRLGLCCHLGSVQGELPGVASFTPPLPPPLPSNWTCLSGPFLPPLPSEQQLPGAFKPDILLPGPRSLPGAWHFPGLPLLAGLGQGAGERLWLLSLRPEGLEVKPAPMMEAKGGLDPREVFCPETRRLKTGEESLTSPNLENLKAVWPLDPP
As to conditions: protein: recombinant; tags: N-terminal GST; dsDNA, one strand shown. A digest of the protocol:
as §1

The target of another assay is T8, ETS2 (Homo sapiens, UniProt P15036 1-469).
T8 sequence: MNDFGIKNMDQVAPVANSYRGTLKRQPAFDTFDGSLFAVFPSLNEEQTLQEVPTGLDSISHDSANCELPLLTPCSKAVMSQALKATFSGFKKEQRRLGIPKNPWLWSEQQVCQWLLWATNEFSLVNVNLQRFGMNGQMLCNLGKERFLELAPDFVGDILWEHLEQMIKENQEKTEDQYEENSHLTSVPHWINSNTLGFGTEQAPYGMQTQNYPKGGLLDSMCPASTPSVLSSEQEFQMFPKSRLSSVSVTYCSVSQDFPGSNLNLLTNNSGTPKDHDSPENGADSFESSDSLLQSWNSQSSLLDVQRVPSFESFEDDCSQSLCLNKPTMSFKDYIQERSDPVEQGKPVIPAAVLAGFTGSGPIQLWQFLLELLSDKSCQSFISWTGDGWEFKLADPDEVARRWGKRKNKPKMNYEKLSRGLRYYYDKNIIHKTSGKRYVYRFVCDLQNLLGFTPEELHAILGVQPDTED
As to conditions: protein: recombinant; tags: N-terminal GST; dsDNA, one strand shown. In short, it runs like this: as §1

Another assay concerns the target T9, SPDEF (Homo sapiens, UniProt O95238 1-335).
T9 sequence: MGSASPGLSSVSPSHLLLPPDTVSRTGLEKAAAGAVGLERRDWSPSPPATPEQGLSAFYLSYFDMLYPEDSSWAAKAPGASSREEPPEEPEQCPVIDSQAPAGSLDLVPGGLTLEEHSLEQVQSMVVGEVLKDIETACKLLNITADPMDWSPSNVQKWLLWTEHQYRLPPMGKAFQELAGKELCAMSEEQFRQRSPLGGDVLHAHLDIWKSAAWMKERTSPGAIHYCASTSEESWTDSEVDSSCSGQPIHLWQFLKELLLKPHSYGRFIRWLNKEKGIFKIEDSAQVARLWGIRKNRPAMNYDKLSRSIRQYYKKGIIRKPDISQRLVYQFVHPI
As to conditions: protein: recombinant; tags: N-terminal GST; dsDNA, one strand shown. In short, it runs like this:
as §1

The target of a further assay is T10, ETV7 (Homo sapiens, UniProt Q9Y603 1-341).
T10 sequence: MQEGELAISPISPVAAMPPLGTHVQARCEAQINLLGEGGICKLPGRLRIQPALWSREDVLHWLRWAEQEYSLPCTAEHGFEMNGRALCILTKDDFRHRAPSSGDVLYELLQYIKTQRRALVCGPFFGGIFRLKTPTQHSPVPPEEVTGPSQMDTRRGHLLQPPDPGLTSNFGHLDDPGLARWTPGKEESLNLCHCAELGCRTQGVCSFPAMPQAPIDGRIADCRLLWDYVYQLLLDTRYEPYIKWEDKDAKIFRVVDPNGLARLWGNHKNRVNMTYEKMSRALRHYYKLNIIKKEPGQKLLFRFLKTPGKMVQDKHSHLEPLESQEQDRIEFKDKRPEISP
The note with it: protein: recombinant; tags: N-terminal GST; dsDNA, one strand shown. A digest of the protocol: as §1

For the next assay, the target named is T11, ELF5 (Homo sapiens, UniProt Q9UKW6-2 1-255).
T11 sequence: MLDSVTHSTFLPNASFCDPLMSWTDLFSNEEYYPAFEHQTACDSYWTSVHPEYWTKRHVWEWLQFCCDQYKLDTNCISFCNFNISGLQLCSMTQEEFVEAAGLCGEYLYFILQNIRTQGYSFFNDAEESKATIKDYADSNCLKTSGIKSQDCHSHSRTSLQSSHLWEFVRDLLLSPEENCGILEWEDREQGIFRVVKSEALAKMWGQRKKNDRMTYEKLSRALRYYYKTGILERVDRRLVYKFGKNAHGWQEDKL
As to conditions: protein: recombinant; tags: N-terminal GST; dsDNA, one strand shown. In short, it runs like this:
as §1

In the next assay the target is T12, ETV3 (Homo sapiens, UniProt P41162-2 1-143).
T12 sequence: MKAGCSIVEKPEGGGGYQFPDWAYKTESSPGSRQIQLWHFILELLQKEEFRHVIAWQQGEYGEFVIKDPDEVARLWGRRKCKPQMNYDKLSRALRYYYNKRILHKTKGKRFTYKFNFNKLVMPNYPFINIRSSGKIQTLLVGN
As to conditions: protein: recombinant; tags: N-terminal GST; dsDNA, one strand shown. In short, it runs like this: as §1

The target in the next assay is ETV6 (Homo sapiens, UniProt P41212 1-452). As to conditions: protein: recombinant; tags: N-terminal GST; dsDNA, one strand shown. A digest of the protocol:
as §1

Sequence of ELF4 (Q99607 whole entry): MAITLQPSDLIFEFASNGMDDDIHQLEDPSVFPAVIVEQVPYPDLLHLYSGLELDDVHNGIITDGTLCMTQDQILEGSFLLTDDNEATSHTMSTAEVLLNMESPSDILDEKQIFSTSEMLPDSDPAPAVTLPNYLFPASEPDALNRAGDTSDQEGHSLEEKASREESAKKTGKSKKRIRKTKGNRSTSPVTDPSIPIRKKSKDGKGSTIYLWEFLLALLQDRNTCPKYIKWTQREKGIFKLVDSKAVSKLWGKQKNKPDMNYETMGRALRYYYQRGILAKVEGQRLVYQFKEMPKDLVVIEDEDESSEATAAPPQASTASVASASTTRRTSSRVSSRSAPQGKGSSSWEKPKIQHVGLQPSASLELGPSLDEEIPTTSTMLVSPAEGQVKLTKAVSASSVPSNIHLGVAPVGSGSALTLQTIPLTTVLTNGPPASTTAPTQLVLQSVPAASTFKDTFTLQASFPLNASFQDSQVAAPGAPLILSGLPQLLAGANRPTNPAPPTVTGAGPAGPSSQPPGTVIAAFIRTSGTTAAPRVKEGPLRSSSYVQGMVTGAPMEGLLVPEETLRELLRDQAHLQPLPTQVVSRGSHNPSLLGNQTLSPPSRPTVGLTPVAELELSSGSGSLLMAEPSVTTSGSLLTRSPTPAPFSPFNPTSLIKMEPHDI
Sequence of HSF1 (Q00613 whole entry): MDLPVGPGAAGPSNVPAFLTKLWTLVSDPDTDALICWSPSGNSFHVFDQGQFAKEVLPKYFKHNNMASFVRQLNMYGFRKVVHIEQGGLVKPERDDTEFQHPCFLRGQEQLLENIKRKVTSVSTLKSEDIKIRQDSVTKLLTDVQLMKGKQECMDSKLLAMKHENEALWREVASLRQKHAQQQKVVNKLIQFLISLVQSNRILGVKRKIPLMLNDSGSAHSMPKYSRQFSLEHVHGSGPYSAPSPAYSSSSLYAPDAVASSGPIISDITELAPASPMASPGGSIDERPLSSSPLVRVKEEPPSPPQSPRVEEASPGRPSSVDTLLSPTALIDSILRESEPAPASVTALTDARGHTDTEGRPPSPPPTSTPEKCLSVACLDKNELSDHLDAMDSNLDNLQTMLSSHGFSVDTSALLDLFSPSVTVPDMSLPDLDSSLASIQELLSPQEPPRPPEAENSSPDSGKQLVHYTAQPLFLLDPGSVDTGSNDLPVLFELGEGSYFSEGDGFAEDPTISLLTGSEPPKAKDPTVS
Sequence of ETV6 (P41212 whole entry): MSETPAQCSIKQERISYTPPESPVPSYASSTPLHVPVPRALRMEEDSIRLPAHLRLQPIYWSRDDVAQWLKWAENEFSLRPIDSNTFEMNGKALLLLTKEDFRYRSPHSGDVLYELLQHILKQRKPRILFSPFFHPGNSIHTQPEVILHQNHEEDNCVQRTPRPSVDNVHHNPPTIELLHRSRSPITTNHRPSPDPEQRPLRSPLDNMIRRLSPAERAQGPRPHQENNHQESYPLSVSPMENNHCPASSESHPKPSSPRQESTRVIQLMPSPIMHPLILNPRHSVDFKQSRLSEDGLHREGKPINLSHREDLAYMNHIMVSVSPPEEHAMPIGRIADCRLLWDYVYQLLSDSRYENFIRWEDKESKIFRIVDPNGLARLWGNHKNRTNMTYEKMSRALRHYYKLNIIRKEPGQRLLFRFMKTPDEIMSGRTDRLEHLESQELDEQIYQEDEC
Sequence of ETV1 (P50549 whole entry): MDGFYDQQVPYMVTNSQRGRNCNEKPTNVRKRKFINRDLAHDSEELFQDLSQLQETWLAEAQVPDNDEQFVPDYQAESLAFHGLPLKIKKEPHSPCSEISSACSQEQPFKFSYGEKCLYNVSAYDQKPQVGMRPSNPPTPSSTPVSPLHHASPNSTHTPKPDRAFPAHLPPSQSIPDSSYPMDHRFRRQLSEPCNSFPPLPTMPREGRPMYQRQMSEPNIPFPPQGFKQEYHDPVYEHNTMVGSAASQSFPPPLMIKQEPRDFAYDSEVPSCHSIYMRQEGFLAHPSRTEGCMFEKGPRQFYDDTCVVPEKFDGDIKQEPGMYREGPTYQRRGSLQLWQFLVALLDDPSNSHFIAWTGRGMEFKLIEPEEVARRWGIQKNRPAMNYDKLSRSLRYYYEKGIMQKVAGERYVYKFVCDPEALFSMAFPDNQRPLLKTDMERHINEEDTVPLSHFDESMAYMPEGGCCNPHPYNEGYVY
Sequence of ETV5 (P41161 whole entry): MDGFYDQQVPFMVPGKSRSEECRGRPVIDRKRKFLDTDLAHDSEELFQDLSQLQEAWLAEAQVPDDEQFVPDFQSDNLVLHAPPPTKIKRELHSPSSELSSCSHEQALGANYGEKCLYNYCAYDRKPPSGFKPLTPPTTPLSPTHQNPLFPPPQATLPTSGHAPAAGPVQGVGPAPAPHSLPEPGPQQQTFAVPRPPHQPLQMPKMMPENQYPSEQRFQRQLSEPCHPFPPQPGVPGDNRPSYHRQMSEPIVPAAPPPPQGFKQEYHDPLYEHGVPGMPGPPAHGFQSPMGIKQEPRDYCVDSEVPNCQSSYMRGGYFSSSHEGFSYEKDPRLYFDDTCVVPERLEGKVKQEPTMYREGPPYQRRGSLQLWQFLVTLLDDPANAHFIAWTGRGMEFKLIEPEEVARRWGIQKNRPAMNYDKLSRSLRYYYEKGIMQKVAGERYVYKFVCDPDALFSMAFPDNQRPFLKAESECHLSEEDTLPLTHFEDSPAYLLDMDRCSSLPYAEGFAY
Sequence of CRX (O43186 whole entry): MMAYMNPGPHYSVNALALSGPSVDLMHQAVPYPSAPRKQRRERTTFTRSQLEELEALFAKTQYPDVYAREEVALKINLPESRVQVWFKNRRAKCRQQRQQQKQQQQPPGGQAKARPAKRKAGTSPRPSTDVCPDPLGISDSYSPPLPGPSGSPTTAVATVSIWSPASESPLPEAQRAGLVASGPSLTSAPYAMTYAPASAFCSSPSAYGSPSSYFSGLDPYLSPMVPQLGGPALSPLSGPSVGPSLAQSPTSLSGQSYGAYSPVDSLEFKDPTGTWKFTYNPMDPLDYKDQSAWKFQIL

Regarding ACTAAT, the binding signal was 1.19 fold enrichment (6-mer frequency, TF over GST control) in the assay with FEV; 1.3 fold enrichment (6-mer frequency, TF over GST control) with ETV5; 1.81 fold enrichment (6-mer frequency, TF over GST control) with HSF1; 1.46 fold enrichment (6-mer frequency, TF over GST control) with SPIC; 1.36 fold enrichment (6-mer frequency, TF over GST control) with ELF4; 1.24 fold enrichment (6-mer frequency, TF over GST control) with ELK4. Moreover, the binding signal is 1.38 fold enrichment (6-mer frequency, TF over GST control) with ETV2; 1.33 fold enrichment (6-mer frequency, TF over GST control) with ELF3; 2.71 fold enrichment (6-mer frequency, TF over GST control) with CRX; 1.3 fold enrichment (6-mer frequency, TF over GST control) with ETV1; 1.27 fold enrichment (6-mer frequency, TF over GST control) with ERF; 1.24 fold enrichment (6-mer frequency, TF over GST control) in the assay with ETV3L. The binding signal is 1.28 fold enrichment (6-mer frequency, TF over GST control) in the assay with ETS2; 1.21 fold enrichment (6-mer frequency, TF over GST control) with SPDEF; 1.45 fold enrichment (6-mer frequency, TF over GST control) in the assay with ETV7; 1.27 fold enrichment (6-mer frequency, TF over GST control) in the assay with ELF5; 1.12 fold enrichment (6-mer frequency, TF over GST control) with ETV3; 1.31 fold enrichment (6-mer frequency, TF over GST control) with ETV6.
